Compound activity from PubChem BioAssay.
Pf Dd2 inh: P. falciparum Dd2 growth inhibition | SYBR Green, 72 h; stronger effect = lower value | activity change, % at 10 µM | hit rate 2.3% among 94,000; in the data active = activity change below about -80%; inconclusive = no clear call, values can overlap the other calls
T cruzi growth-1: inhibitors of T. cruzi proliferation; T. cruzi beta-gal in NIH3T3, GalScreen luminescence, 90 h; inhibition, % at 8.34 µM; hit rate 5.9% among 77,000; AID 624255;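 active = mean inhibition above about 93%, with at least 55% of replicates each passing it, limit read from the data, passing the limit was not always enough; inconclusive = only one of those two conditions holds; inactive = neither condition holds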
C diff HTS: C. difficile growth inhibition; Clostridium difficile clinical isolate growth, OD600, 24 h; stronger effect = lower value; growth activity, negative = inhibition, % at 16 µg/mL (by protocol); hit rate 0.25% among 86,000; AID 1259249;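 active = mean growth activity at or below -80% and every replicate also at or below -80%; inconclusive = mean at or below -80% but some replicate above -80%; inactive = mean growth activity above -80%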;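 also: 0% = DMSO wells and -100% = levofloxacin 16 µg/mL wells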
T cruzi growth-2: Trypanosoma cruzi proliferation inhibition; inhibition, % at 8.35 µM; AID 651739; shares compounds with T cruzi growth-1; T. cruzi beta-gal in NIH3T3, GalScreen luminescence, 90 h; hit rate 72% among 5,600;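 active = mean replicate inhibition above about 95% and at least 55% of replicates individually reaching it, limit read from the data; inconclusive = only one of the two criteria is met; inactive = neither criterion is met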
T cruzi growth-3: blocks T. cruzi growth in NIH3T3 host cells | shares compounds with T cruzi growth-1 | T. cruzi beta-gal in NIH3T3, GalScreen luminescence, 90 h | inhibition, % at 2.09 µM | hit rate 21% among 5,600;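 active = mean inhibition above about 95%, with at least 55% of replicates also reaching it, limit read from the data; inconclusive = meets just one of the two conditions; inactive = meets neither condition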;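 also: plate controls were neutral control median for no effect and positive control median for full effect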
NIH3T3 tox: kills mouse NIH/3T3 fibroblasts; NIH/3T3 viability, CellTiter-Glo ATP luminescence, 90 h; cytotoxicity (signal decrease), % at 8.35 µM; AID 651742; hit rate 14% among 5,600; shares compounds with T cruzi growth-1;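 active = mean signal decrease across replicates above about 35% based on untreated-well scatter, with enough replicates individually passing, limit read from the data; inconclusive = no rule stated though some were filed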;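 also: 0% = median of neutral control wells and 100% = median of positive control wells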
NIH3T3 tox 2: kills mouse NIH/3T3 fibroblasts. AID 651744. hit rate 56% among 5,600. NIH/3T3 viability, CellTiter-Glo ATP luminescence, 90 h. shares compounds with T cruzi growth-1. inhibition, % at 24.9 µM;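 active = mean loss of cell viability signal at or above a set limit, and enough replicates individually reaching it; inconclusive = meets only the mean limit or only the replicate share; inactive = meets neither condition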;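 also: 0% = median of neutral control wells and 100% = median of positive control wells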
* marks the source's active call; other numbers are inactive results. Shown are actives, neighbours in structure and some others; about 6.7% of the full set was active somewhere.

C[C@@H]1CN([C@H](C)CO)C(=O)c2cc(C#CCc3ccccc3)cnc2O[C@@H]1CN(C)C(=O)C1CCC1 was read as Pf Dd2 inh -10, T cruzi growth-1 54 and C diff HTS 4.
Screening Cc1ccc(S(=O)(=O)N(C)C[C@@H]2Oc3ccc(NC(=O)C4CC4)cc3C(=O)N([C@H](C)CO)C[C@H]2C)cc1 returned Pf Dd2 inh -21, T cruzi growth-1 18 and C diff HTS 0.
For C[C@@H]1CCCCO[C@@H](CN(C)Cc2ccccc2)[C@@H](C)CN([C@@H](C)CO)C(=O)c2cc(NC(=O)Nc3cccc4ccccc34)ccc2O1 the results were Pf Dd2 inh -19, T cruzi growth-1 115*, C diff HTS 59, T cruzi growth-2 107*, T cruzi growth-3 109*, NIH3T3 tox 18 and NIH3T3 tox 2 6.
Screening CC(C)C#Cc1cnc2c(c1)C(=O)N([C@@H](C)CO)C[C@H](C)[C@@H](CN(C)C(=O)Cc1ccccn1)O2 returned Pf Dd2 inh -18, T cruzi growth-1 -53 and C diff HTS 0.
CCS(=O)(=O)NCC[C@@H]1CC[C@@H](NS(=O)(=O)c2cccc(F)c2)[C@@H](CO)O1 was read as Pf Dd2 inh 1, T cruzi growth-1 -26 and C diff HTS -3.
`C[C@H](CO)N1C[C@H](C)[C@@H](CN(C)C(=O)CC2CC2)Oc2cc(C#CCC3CCCC3)ccc2S1(=O)=O` gave Pf Dd2 inh -66, T cruzi growth-1 116*, C diff HTS 17, T cruzi growth-2 inconclusive, T cruzi growth-3 102*, NIH3T3 tox 31 and NIH3T3 tox 2 104*.
For Cc1noc(C)c1NC(=O)Nc1ccc2c(c1)C(=O)N([C@@H](C)CO)C[C@@H](C)[C@H](CN(C)C(=O)CCCN(C)C)OCCCC[C@H](C)O2 the results were Pf Dd2 inh 62, T cruzi growth-1 28 and C diff HTS -7.
C[C@H]1CN([C@@H](C)CO)C(=O)c2cccc(NS(=O)(=O)c3cn(C)cn3)c2O[C@H]1CN(C)C(=O)Nc1ccc(C(F)(F)F)cc1 was read as Pf Dd2 inh -85*, T cruzi growth-1 -90 and C diff HTS -2.
`Cc1ccc(S(=O)(=O)N(C)C[C@H]2OCCCC[C@H](C)Oc3ccc(NC(=O)Nc4ccc(F)cc4)cc3C(=O)N([C@@H](C)CO)C[C@@H]2C)cc1` gave Pf Dd2 inh -73.
Screening O=C(c1ccccn1)N1C[C@H]2[C@@H](c3ccccc31)[C@@H](CO)N2C(=O)C1CCOCC1 returned Pf Dd2 inh 4, T cruzi growth-1 -2 and C diff HTS 5.
For COc1ccc(NC(=O)N(C)C[C@@H]2Oc3cc(-c4ccc(C)cc4)ccc3S(=O)(=O)N([C@@H](C)CO)C[C@H]2C)cc1 the results were Pf Dd2 inh -93*, T cruzi growth-1 97*, C diff HTS 0, T cruzi growth-2 104*, T cruzi growth-3 55, NIH3T3 tox -2 and NIH3T3 tox 2 23.
`CC(C)CC#Cc1cnc2c(c1)C(=O)N([C@H](C)CO)C[C@H](C)[C@H](CN(C)Cc1cccc(F)c1)O2` gave Pf Dd2 inh -54, T cruzi growth-1 inconclusive, C diff HTS 17, T cruzi growth-2 107*, T cruzi growth-3 34, NIH3T3 tox -6 and NIH3T3 tox 2 14.
Screening O=C(c1cccc(F)c1)N1CC(=O)N2[C@H](CO)[C@H](c3ccc(-c4cccnc4)cc3)[C@@H]2C1 returned Pf Dd2 inh 10 and C diff HTS -1.
CC(C)NC(=O)N[C@H]1C=C[C@H](CC(=O)NC2Cc3ccccc3C2)O[C@H]1CO was read as Pf Dd2 inh 1, T cruzi growth-1 -82 and C diff HTS -1.
`O=S(=O)(N[C@@H]1CC[C@H](CCn2cc(-c3ccccn3)nn2)O[C@@H]1CO)c1cccc(Cl)c1` gave Pf Dd2 inh -20 and T cruzi growth-1 13.
